The values that follow come from PubChem BioAssay (EPA / NIEHS).

Molecules are shown by their SMILES. “And” between values parts separate entries of the source, which are not always exact repeats. Equal entries are not always repeated. Where a structure was tested more than once in an assay, its records may differ in their call. The source made the active and inactive calls. How the source made its calls: active means hit-call score of the fitted dose curve at least 0.9, where 1 is the maximum; inactive means score below 0.9.

Experiment [1] in a line: ATG_M_61_CIS: Attagene CIS-FACTORIAL HepG2 Assay for M61 Transcription Factor (Internal Marker) (AID 2282937). Conditions: HepG2 Attagene CIS-FACTORIAL M61 internal marker reporter; actives raise or lower the signal. An outline of the steps:
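Background-control endpoint: HepG2 cells with cis-regulated reporter constructs, 24 h exposure, reporter mRNA detected via fluorescent primer extension and capillary electrophoresis; values from bidirectional fitting with DMSO baseline.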

Experiment [2] in a line: ATG_EGR_CIS: Attagene CIS-FACTORIAL HepG2 Assay for human Early Growth Response 1 (EGR1) (AID 2282938). Conditions: HepG2 Attagene CIS-FACTORIAL EGR reporter mRNA; actives raise or lower the signal. The method, boiled down: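 Endpoint derived by bidirectional fitting versus DMSO vehicle. Method: cis-promoter reporter units transfected into HepG2, 24 h dosing, RNA isolation, RT-PCR with 6-FAM primer extension and HpaI digestion, then capillary electrophoresis fluorescence detection.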

Experiment [3] can be described thus: ATG_M_19_CIS: Attagene CIS-FACTORIAL HepG2 Assay for M19 Transcription Factor (Internal Marker) (AID 2282939). The note with it: HepG2 Attagene CIS-FACTORIAL M19 internal marker reporter; actives raise or lower the signal. An outline of the steps: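 Chemical-treated HepG2 (24 h) with MRTU constructs; reporter transcripts detected by fluorescent RT-PCR fragment analysis on capillary electrophoresis. Internal background marker, DMSO as baseline.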

Experiment [4] in a line: ATG_ERE_CIS: Attagene CIS-FACTORIAL HepG2 Assay for Estrogen Response Element (ERE) (AID 2282940). Conditions: HepG2 ERE cis-reporter, Attagene RNA transcript; actives raise or lower the signal. An outline of the steps: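 Human liver cells (HepG2) bearing transiently transfected, promoter-regulated reporter units were exposed 24 h. Reporter mRNA induction was detected by capillary electrophoresis of labelled RT-PCR products and fitted bidirectionally to DMSO.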

Experiment [5] in a line: ATG_Ets_CIS: Attagene CIS-FACTORIAL HepG2 Assay for human Erythroblast Transformation Specific (ETS) (AID 2282941). Conditions: HepG2 ETS cis-reporter transcription, actives raise or lower the signal. The method, boiled down:
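RT-PCR/capillary electrophoresis fluorescence read-out of reporter mRNA; HepG2 transient multi-reporter transfection; 24 h compound exposure; gain or loss of signal fitted bidirectionally relative to DMSO.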

Experiment [6] addresses Hepatocyte nuclear factor 3-beta (Homo sapiens) (UniProt Q9Y261). In words: ATG_FoxA2_CIS: Attagene CIS-FACTORIAL HepG2 Assay for human Forkhead box A2 (FOXA2) (AID 2282942). The note with it: HepG2 cis-reporter transcription factor activity, 24 h; actives raise or lower the signal. An outline of the steps: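 Measured: reporter mRNA induction or loss in HepG2 transiently carrying multiple cis-regulated reporter units, 24 h after dosing. Quantified by RT-PCR plus capillary electrophoresis, normalised to DMSO.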

Experiment [7] can be described thus: ATG_FoxO_CIS: Attagene CIS-FACTORIAL HepG2 Assay for human Forkhead box O (FoxO) (AID 2282943). Conditions: HepG2 Attagene cis-reporter, FoxO element, mRNA; actives raise or lower the signal. An outline of the steps:
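HepG2 cells transiently transfected with cis-element-driven reporter units report endogenous FoxO activity. After 24 h chemical exposure, reporter mRNA quantified by RT-PCR, fluorescent labeling, HpaI digestion and capillary electrophoresis; bidirectional fit versus DMSO.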

Experiment [8] can be described thus: ATG_GATA_CIS: Attagene CIS-FACTORIAL HepG2 Assay for human GATA Binding Protein (AID 2282944). The note with it: HepG2 GATA cis-element reporter, Attagene multiplex mRNA; actives raise or lower the signal. The method, boiled down: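 Transfected cis-reporter HepG2 cells were treated with chemicals for 24 hours. Total RNA was then converted to cDNA, amplified with reporter-specific primers and analysed by fluorescent capillary electrophoresis, using DMSO-treated wells as baseline.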

Experiment [9] in a line: ATG_GLI_CIS: Attagene CIS-FACTORIAL HepG2 Assay for human Zinc Finger Protein GLI1 (AID 2282945). The note with it: HepG2, Attagene cis-factorial reporter mRNA, GLI element; actives raise or lower the signal. The method, boiled down: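 Transiently transfected HepG2 cells report endogenous transcription factor activity via cis-element-driven reporter units. After 24 h compound exposure, reporter mRNA was measured by RT-PCR with capillary electrophoresis; bidirectional fitting against DMSO baseline.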

Experiment [10] addresses Bile acid receptor (Homo sapiens) (UniProt Q96RI1). Briefly: ATG_IR1_CIS: Attagene CIS-FACTORIAL HepG2 Assay for human Nuclear Receptor Subfamily 1 Group H Member 4 (NR1H4), IR1 submotif (AID 2282946). The note with it: IR1 reporter transcription, actives raise or lower the signal. An outline of the steps:
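Fluorescence of capillary-separated, HpaI-digested RT-PCR reporter products gave IR1-element mRNA induction in HepG2 cells 24 h after dosing. Endogenous transcription factors drove the cis-regulated reporters; activity was fitted bidirectionally against DMSO.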

A short description of experiment [11]: ATG_GRE_CIS: Attagene CIS-FACTORIAL HepG2 Assay for human Glucocorticoid Response Elements (GRE) (AID 2282947). The note with it: HepG2 GRE cis-reporter, Attagene multiplex mRNA; actives raise or lower the signal. The method, boiled down:
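Fluorescence intensity of reporter-specific cDNA fragments, separated by capillary electrophoresis, provides the signal. Constructs carry cis-regulating promoters in transiently transfected HepG2 liver cells; 24 h incubation; fitting is bidirectional against DMSO.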

Experiment [12] in a line: ATG_ISRE_CIS: Attagene CIS-FACTORIAL HepG2 Assay for human Interferon Regulatory Factor 1 (IRF1) binding to an Interferon-Stimulated Response Element (ISRE) (AID 2282948). The note with it: HepG2 ISRE cis-reporter (Attagene), mRNA transcription readout; actives raise or lower the signal. An outline of the steps:
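Read-out: fluorescent RT-PCR products resolved by capillary electrophoresis, reporting endogenous transcription factor activity via ISRE-driven reporter mRNA in transfected HepG2 cells dosed for 24 h; gain or loss fitted relative to DMSO.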

A short description of experiment [13]: ATG_M_32_CIS: Attagene CIS-FACTORIAL HepG2 Assay for M32 Transcription Factor (Internal Marker) (AID 2282949).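 Further: background control marker of the multiplexed CIS panel rather than a real target.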 Conditions: HepG2 Attagene cis-factorial M32 reporter, mRNA; actives raise or lower the signal. The method, boiled down: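 HepG2 transfectants (cis-regulated reporter transcription units) dosed 24 h. Reporter mRNA by RT-PCR plus CE, analysed as gain or loss relative to DMSO.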

Experiment [14] is described as follows: ATG_M_06_CIS: Attagene CIS-FACTORIAL HepG2 Assay for M06 Transcription Factor (Internal Marker) (AID 2282950). The note with it: HepG2 Attagene CIS-FACTORIAL M06 internal marker reporter; actives raise or lower the signal. An outline of the steps:
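Cells (HepG2, transiently carrying cis-driven reporter units) receive chemical for 24 h before RNA isolation. Reporter cDNA is PCR-amplified, FAM-labelled by primer extension, HpaI-digested and sized on a capillary analyser.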

For experiment [15], the target named is Hypoxia-inducible factor 1-alpha (Homo sapiens) (UniProt Q16665). In words: ATG_HIF1a_CIS: Attagene CIS-FACTORIAL HepG2 Assay for human Hypoxia Inducible Factor 1 (HIF1A) (AID 2282951). Conditions: HepG2 Attagene cis-factorial HIF1a reporter transcription; actives raise or lower the signal. An outline of the steps: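 Dosed 24 h, transfected HepG2 cells yielded total RNA whose reporter transcripts were RT-PCR-amplified and sized by capillary electrophoresis using fluorescent labelling; DMSO defined baseline, with gain and loss of signal both fitted.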
Hypoxia-inducible factor 1-alpha (Homo sapiens), sequence (Q16665 whole entry, looked up): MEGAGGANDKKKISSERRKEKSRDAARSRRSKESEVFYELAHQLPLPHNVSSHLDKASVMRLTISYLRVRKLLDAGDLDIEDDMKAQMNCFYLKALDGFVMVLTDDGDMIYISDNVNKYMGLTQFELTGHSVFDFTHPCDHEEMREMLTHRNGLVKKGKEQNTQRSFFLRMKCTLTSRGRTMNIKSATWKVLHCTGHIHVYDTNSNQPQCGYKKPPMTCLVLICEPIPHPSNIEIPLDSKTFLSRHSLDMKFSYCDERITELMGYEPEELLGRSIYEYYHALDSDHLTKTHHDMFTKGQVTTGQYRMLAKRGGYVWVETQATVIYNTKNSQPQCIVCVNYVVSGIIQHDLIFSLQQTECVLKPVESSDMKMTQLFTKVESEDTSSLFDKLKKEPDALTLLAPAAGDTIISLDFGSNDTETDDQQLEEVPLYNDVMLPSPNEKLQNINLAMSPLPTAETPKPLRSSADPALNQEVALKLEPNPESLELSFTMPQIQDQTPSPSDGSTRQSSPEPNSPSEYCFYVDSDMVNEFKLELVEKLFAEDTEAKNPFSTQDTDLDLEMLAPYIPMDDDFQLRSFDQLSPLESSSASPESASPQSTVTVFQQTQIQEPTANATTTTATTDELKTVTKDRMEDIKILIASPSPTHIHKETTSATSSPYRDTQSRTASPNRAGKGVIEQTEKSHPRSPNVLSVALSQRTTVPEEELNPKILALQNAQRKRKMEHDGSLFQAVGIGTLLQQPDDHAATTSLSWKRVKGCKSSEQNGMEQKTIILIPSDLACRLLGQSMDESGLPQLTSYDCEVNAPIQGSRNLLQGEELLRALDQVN

Experiment [16] concerns the target Hepatocyte nuclear factor 6 (Homo sapiens) (UniProt Q9UBC0). In words: ATG_HNF6_CIS: Attagene CIS-FACTORIAL HepG2 Assay for human Hepatocyte Nuclear Factor 6 (HNF6) (AID 2282952). The note with it: HepG2 Attagene cis-factorial HNF6 reporter transcription; actives raise or lower the signal. An outline of the steps: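 Twenty-four-hour chemical treatment of reporter-transfected HepG2 cells precedes RNA isolation, DNase-treated reverse transcription and PCR of reporter sequences. Labelled fragments are sized by capillary electrophoresis and fitted bidirectionally versus DMSO.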

The target in experiment [17] is Heat shock factor protein 1 (Homo sapiens) (UniProt Q00613). In words: ATG_HSE_CIS: Attagene CIS-FACTORIAL HepG2 Assay for human Heat Shock Transcription Factor 1 (HSE) (AID 2282953). The note with it: HepG2 HSE cis-reporter, Attagene RNA transcription; actives raise or lower the signal. An outline of the steps:
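Liver-derived HepG2 cells carry transiently introduced multiple reporter units governed by cis promoters. Reporter RNA measured 24 h post-dose through reverse transcription, PCR amplification, fluorescent labelling and capillary electrophoresis, normalised to DMSO.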

The nature of experiment [18]: ATG_MRE_CIS: Attagene CIS-FACTORIAL HepG2 Assay for human Metal Responsive Element (MRE) (AID 2282954). The note with it: HepG2 MRE cis-reporter transcription, Attagene multiplex; actives raise or lower the signal. An outline of the steps:
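Measured here is mRNA induction from an MRE cis-element reporter in HepG2 after 24 h, quantified by fluorescence of labelled RT-PCR products on capillary electrophoresis; gain- and loss-of-signal fits use DMSO as baseline.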

Experiment [19] in a line: ATG_PBREM_CIS: Attagene CIS-FACTORIAL HepG2 Assay for human Phenobarbital-responsive Enhancer Module (PBREM) (AID 2282955). Conditions: HepG2 PBREM cis-reporter, Attagene multiplexed transcription; actives raise or lower the signal. An outline of the steps:
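Transfected liver-derived HepG2 cells exposed 24 h; PBREM reporter transcript quantified via RT-PCR and capillary electrophoresis, with activity in either direction referenced to DMSO.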

Bile acid receptor (Homo sapiens), sequence (Q96RI1 whole entry, looked up): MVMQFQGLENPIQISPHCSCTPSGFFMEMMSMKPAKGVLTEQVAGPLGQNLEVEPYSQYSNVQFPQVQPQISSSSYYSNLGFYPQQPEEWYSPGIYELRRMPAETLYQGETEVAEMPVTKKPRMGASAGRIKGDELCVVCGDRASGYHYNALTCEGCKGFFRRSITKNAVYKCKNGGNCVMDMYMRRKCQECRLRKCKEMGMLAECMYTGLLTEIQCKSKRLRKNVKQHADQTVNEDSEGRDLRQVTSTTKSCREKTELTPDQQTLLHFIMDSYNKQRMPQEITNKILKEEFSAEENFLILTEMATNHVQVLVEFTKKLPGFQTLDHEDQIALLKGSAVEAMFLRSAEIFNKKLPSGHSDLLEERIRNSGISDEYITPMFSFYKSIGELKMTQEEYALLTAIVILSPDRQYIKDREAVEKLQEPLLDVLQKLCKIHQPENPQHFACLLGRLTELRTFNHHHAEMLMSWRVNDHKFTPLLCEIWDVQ
Hepatocyte nuclear factor 6 (Homo sapiens), sequence (Q9UBC0 whole entry, looked up, the tested form may be a part): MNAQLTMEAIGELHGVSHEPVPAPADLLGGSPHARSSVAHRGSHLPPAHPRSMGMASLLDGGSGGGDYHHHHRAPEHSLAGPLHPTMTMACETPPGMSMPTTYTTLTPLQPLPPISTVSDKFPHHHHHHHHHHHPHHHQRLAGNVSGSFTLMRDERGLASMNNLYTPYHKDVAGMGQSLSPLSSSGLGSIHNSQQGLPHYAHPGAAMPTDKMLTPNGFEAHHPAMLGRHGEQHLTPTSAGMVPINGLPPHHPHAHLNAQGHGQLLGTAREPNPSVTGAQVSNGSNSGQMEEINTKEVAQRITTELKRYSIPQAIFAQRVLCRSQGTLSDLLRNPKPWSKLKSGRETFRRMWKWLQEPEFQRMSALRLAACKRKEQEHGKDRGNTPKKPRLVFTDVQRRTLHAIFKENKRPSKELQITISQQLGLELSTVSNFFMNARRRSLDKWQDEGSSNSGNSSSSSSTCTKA
Hepatocyte nuclear factor 3-beta (Homo sapiens), sequence (Q9Y261 whole entry, looked up): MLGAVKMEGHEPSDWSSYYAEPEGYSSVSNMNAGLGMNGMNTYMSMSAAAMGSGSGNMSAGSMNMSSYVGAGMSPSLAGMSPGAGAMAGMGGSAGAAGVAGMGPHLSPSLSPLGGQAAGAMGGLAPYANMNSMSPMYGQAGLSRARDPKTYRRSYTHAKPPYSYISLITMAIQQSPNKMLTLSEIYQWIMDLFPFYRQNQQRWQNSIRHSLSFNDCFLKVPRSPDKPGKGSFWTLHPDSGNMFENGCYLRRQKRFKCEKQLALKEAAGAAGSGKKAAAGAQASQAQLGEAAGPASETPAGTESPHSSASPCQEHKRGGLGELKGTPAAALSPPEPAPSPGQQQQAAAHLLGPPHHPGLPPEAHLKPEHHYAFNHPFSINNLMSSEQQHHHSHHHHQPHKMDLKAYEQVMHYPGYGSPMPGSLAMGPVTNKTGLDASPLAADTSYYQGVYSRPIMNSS
Heat shock factor protein 1 (Homo sapiens), sequence (Q00613 whole entry, looked up): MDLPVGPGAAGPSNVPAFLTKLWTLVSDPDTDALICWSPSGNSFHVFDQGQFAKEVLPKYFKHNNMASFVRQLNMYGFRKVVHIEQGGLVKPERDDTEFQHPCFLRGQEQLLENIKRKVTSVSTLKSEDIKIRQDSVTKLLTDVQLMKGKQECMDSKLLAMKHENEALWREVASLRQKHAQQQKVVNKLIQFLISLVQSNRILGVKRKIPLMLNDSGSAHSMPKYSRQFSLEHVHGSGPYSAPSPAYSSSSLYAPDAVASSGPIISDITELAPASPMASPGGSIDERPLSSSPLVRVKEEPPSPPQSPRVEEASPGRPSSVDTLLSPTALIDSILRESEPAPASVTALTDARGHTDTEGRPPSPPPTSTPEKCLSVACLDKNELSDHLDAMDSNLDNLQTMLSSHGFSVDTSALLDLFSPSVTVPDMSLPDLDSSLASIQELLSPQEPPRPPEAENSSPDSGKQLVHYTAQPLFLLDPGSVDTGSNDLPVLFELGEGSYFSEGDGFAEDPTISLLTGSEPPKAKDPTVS

Usually AC50 stands for the midpoint of the concentration-response curve, whichever way the signal moves. In the case of `Cc1cccc([N+](=O)[O-])c1`, the outcome in experiment [1], in experiment [2], in experiment [3], in experiment [4], in experiment [5] and in [6] was inactive. Moreover, the call in [7], in [8], in [9], in experiment [10], in experiment [11] and in [12] was inactive. Moreover, the compound was classed as inactive in experiment [13], in experiment [14], in experiment [16], in experiment [17] and in [18]. In addition, in experiment [15], the AC50 is 181 µM (active).

As to `CCC(C)(CC)c1cc(NC(=O)c2c(OC)cccc2OC)on1`, the compound was called inactive in experiment [1], in experiment [2], in [3], in [5], in [6] and in experiment [7]. The compound was called inactive in experiment [8], in experiment [9], in experiment [12], in [13], in [14] and in experiment [16]. The call in experiment [17] was inactive. The AC50 in experiment [15] was 8.77 µM (active); in experiment [18], 14.4 µM (active); in experiment [19], 1.43 µM (active).

For the compound `ClC(Cl)=C(c1ccc(Cl)cc1)c1ccc(Cl)cc1`, the compound was classed as inactive in experiment [1], in [2], in [3], in experiment [5], in experiment [6] and in [7]. Besides, the compound was called inactive in [8], in [9], in experiment [10], in experiment [11], in experiment [12] and in experiment [13]. For the same compound, the outcome in [14], in experiment [15], in experiment [16], in experiment [17], in experiment [18] and in experiment [19] was inactive. The AC50 is 129 µM (active) in experiment [3]; 14 µM (active) [middle of 4 runs] in experiment [4]; 155 µM (active) in [8]; 131 µM (active) and 63.1 µM (active) and 121 µM (active) in [9]; 21.5 µM (active) and 27.7 µM (active) and 184 µM (active) in experiment [10]; 100 µM (active) in experiment [12]. In addition, the AC50 in [15] was 169 µM (active); in experiment [17] it was 174 µM (active); in experiment [18] it was 156 µM (active).

`C[C@]12CCC(=O)C=C1CC[C@@H]1[C@@H]2CC[C@@]2(C)[C@H]1CC[C@]2(C)O`: the outcome in experiment [1], in [2], in [3], in [5], in experiment [6] and in experiment [7] was inactive. Also, the compound was classed as inactive in experiment [8], in [9], in experiment [10], in experiment [11], in [12] and in [13]. The outcome in experiment [14], in experiment [15], in [16], in [17], in [18] and in experiment [19] was inactive. Moreover, the AC50 in experiment [18] was 132 µM (active) and 129 µM (active) and 79.4 µM (active).

As for `Clc1ccc(C(c2ccccc2Cl)C(Cl)(Cl)Cl)cc1` (stereo not drawn), the compound was called inactive in [1], in experiment [2], in experiment [3], in [5], in experiment [6] and in [7]. In addition, the call in experiment [8], in experiment [9], in [11], in experiment [12], in [13] and in experiment [14] was inactive. In addition, the compound was called inactive in [15], in [16], in experiment [17], in [18] and in experiment [19]. Also, the AC50 in experiment [4] is 874 nM (active) [middle of 4 runs]; in experiment [6] it was 135 µM (active); in experiment [12], 70.5 µM (active) and 82.3 µM (active); in [15], 18.4 µM (active); in experiment [17] it was 50.7 µM (active) and 94.6 µM (active); in experiment [18], 70.5 µM (active) and 36.9 µM (active).
